Results reported in PubChem BioAssay (NCATS).
“And” between values parts separate entries of the source, which are not always exact repeats. Identical values can stand only once. Records with an inconclusive call do not appear. The source holds several records for some structures; these can differ, active in one and inactive in another. The source made the active and inactive calls. Unless noted, calls come from the whole dose curve; as a rule, active = well fitted curve in either direction with a large enough effect (not every such curve was filed as active); inconclusive = small, poorly fitted or top-dose-only effect, or another doubt; inactive = flat fitted curve, though single readings scatter.

How the values were obtained:
[1] = AP1 Signaling Pathway (AID 357);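 note: ME-180 reporter cells stimulated with EGF at its EC50 level; % is set by controls: 0 for no effect and ±100 for the full control effect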
In short: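 Cells are seeded overnight, exposed to compound titrations and an EC50 level of EGF for 5 hours at 37 °C, then loaded with CCF4 dye for 2.5 hours. Beta-lactamase activity under the AP-1 element is read as a blue/green ratio.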

[2] = biological target: Cytochrome P450 1A2 (Homo sapiens) (UniProt P05177); assay: p450-cyp1a2 (AID 410; calls by dose curve; note: potency is the fitted concentration of half-maximal effect;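 for activity change, negative = inhibition: -100% = full effect of reference inhibitor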)
Cytochrome P450 1A2 (Homo sapiens), sequence (P05177 whole entry, looked up): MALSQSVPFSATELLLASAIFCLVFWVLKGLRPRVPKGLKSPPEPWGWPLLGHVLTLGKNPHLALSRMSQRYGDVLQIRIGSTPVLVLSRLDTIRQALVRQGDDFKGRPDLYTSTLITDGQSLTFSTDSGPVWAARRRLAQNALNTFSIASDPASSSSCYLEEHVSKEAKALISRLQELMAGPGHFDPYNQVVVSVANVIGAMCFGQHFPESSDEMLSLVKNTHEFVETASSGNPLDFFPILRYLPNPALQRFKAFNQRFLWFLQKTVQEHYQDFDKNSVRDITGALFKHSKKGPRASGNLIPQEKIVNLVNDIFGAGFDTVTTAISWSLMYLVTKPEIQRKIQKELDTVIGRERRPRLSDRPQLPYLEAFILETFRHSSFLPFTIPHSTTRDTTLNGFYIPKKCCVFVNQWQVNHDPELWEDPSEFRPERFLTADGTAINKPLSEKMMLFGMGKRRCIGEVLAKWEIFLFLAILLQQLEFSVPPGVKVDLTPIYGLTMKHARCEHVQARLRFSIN
In short: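 Luminescent demethylation readout: Luciferin-ME (100uM, equal to Km) turned over by 20nM CYP1A2 for 60 min at room temperature after NADPH regeneration addition, following 10 min compound preincubation. Normalization used 57 uM furafylline as full inhibition.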

[3] = NFAT Signaling Pathway (AID 444); conditions: Jurkat NFAT-bla M1, carbachol, beta-lactamase ratio, 5 h;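 note: carbachol stimulus at about its EC50 of 1 µM final; % is set by controls: 0 for no effect and ±100 for the full control effect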
In short: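 Read-out: CCF4 FRET ratio (460 nm/530 nm) after 1 h RT dye loading, used for %activity and AC50 from titration series. Cells: Jurkat NFAT-β-lactamase/M1 line, treated with compound plus 1 uM carbachol for 5 h, 37 °C.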

[4] = Stat Signaling Pathway (AID 446);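 note: ME-180 cervical cancer cells given 40 pM IL-6 alongside compound; SIE-controlled beta-lactamase reporter measured as 460/530 nm FRET emission ratio; % is set by controls: 0 for no effect and ±100 for the full control effect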
In short: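 Compound effects on IL-6-induced STAT reporter activity were measured in ME-180 cells. After overnight culture, cells were co-treated with 40 pM IL-6 for 5 hrs before beta-lactamase substrate loading at room temperature.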

[5] = biological target: Glucocorticoid receptor (Homo sapiens) (UniProt P04150); assay: GR-GFP Redistribution (AID 450;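 active = compounds whose dose series gives a full or clear partial fitted curve of increased nuclear translocation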; note: potency is the fitted concentration of half-maximal effect); conditions: U2OS GR-GFP nuclear translocation, laser cytometry, 2 h
Glucocorticoid receptor (Homo sapiens), sequence (P04150 whole entry, looked up, the tested form may be a part): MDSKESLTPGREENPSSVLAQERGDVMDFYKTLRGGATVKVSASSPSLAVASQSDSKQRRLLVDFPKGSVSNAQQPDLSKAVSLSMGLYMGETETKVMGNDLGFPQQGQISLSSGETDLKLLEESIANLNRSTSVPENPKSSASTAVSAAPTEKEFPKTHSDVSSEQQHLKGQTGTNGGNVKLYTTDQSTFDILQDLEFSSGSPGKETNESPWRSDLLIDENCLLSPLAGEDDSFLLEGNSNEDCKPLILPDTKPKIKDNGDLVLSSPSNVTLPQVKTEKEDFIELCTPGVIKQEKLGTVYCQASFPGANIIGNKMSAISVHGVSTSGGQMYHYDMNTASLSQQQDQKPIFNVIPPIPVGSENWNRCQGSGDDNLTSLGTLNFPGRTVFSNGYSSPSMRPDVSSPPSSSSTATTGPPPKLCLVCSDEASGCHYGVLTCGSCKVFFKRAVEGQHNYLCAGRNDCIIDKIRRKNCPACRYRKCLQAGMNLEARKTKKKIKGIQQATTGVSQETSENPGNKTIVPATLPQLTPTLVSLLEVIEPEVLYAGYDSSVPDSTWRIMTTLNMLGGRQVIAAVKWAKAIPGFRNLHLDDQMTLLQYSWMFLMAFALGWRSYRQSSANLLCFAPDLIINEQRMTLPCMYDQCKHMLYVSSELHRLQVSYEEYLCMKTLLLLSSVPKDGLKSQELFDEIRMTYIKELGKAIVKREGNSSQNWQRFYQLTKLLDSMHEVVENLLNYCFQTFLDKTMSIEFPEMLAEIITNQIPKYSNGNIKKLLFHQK

[6] = biological target: Glucocorticoid receptor (Homo sapiens) (UniProt P04150); assay: GR-EFC Redistribution (AID 451; calls by dose curve; note: potency is the fitted concentration of half-maximal effect); conditions: CHO-K1 GR-EFC translocation, beta-gal luminescence, 2 h
In short: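 Translocation of GR-ED fusion to nuclear EA restores b-gal, read by luminescence after 1 h room-temperature detection. Engineered CHO-K1 biosensor cells, 1,000/well, exposed 2 h at 37 C to titrations up to 46 uM final.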

[7] = biological target: Mitogen-activated protein kinase 10 (Mus musculus) (UniProt Q61831); assay: JNK3 AlphaScreen Assay (AID 530);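 note: kinase came from lysate of stimulated human HepG2 cells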; note: potency is the fitted concentration of half-maximal effect;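 for activity change, negative = inhibition: signal reports phosphorylation of biotinylated GST-cJun 1-79 at Ser73 with 10 µM ATP; % is set by controls: 0 for no effect and ±100 for the full control effect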
In short: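 qHTS titrations with 15 min compound pre-incubation before adding ATP (10 uM final). Read-out: AlphaScreen of Ser73-phosphorylated biotin-GST-cJun using HepG2 lysate JNK3 activated by IL-1β and TNFα.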

[8] = biological target: 3',5'-cyclic-AMP phosphodiesterase 4B (Homo sapiens) (UniProt Q07343); assay: qHTS Assay for Inhibitors of PDE-IV (AID 607; active = well fitted activation curve with a large enough effect in the main read-out, with a control signal flat, not every such curve was filed as active; note: % of control where 0% means no effect)
3',5'-cyclic-AMP phosphodiesterase 4B (Homo sapiens), sequence (Q07343 whole entry, looked up): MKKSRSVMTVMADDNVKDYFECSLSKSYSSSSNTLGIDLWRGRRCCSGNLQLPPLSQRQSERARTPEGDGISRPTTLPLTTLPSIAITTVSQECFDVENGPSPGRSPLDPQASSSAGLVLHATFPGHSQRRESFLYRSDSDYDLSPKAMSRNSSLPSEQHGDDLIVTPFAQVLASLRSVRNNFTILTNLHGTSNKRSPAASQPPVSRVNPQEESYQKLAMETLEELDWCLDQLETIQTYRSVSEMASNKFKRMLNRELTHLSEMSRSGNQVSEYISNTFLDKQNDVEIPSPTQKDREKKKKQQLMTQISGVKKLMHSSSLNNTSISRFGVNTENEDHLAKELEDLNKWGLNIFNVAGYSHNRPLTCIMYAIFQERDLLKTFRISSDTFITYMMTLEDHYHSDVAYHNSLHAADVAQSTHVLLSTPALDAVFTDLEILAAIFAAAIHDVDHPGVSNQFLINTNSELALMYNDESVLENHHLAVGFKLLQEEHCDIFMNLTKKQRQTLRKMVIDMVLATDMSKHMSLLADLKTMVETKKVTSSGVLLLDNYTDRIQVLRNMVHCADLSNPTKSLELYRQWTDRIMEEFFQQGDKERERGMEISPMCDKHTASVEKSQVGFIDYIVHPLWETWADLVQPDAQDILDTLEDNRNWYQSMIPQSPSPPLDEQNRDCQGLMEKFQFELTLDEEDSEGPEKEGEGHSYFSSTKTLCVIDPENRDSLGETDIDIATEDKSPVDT
In short: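 ACTOne HEK293 cells carry a modified cAMP-gated CNG channel and express endogenous PDE4; plated 1000 cells/well, compounds up to 22.9 uM final. Membrane-potential dye fluorescence (ex 535/em 590) was read; parental cells received 10 uM forskolin + 100 uM RO 20-1724.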

[9] = Cell Viability - BJ (AID 421; calls by dose curve;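 note: potency is the fitted concentration of half-maximal effect; cells exposed to compound for 40 hours at 37 °C before readout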); conditions: BJ fibroblast viability, qHTS
In short: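 Luminescent ATP signal (CellTiter-Glo, 20 min at room temperature) served as the read-out of viable BJ cells after 40 hours of compound treatment. Responses were scaled between DMSO and 100 uM tamoxifen, and AC50 values were obtained by Hill modeling.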

[10] = Cell Viability - Hek293 (AID 427;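 active = compounds whose dose-response curve shows a full or clear partial loss of cell viability, called from curve shape rather than a numeric limit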;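 note: potency is the fitted concentration of half-maximal effect; cells exposed to compound for 40 hours at 37 °C before reading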); conditions: qHTS
In short: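 Luminescent ATP read-out (CellTiter-Glo, 20 min RT) after 40 hr compound exposure at 37 °C in complete medium. Signal normalized to DMSO (basal) and 100 uM tamoxifen (100% inhibition); concentration-response fitted with the standard Hill equation to give AC50.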

[11] = Cell Viability - HepG2 (AID 433; calls by dose curve;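 note: potency is the fitted concentration of half-maximal effect; potency for ATP loss meaning cytotoxicity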); conditions: qHTS
In short: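 Cytotoxicity is scored as loss of intracellular ATP in HepG2 cells exposed to compounds for 40 h. Concentration-response curves, normalized to DMSO and 100 uM tamoxifen, give AC50 values.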

[12] = Cell Viability - MRC5 (AID 434; calls by dose curve;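 note: potency is the fitted concentration of half-maximal effect; cells exposed to compound for 40 hours at 37 °C; potency reflects cytotoxicity seen as loss of intracellular ATP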); conditions: MRC5 lung fibroblast viability, qHTS
In short: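 AC50 values come from Hill-equation fits of intracellular ATP loss, measured by CellTiter-Glo luminescence. Normal lung fibroblasts (MRC5) had 40 hr compound treatment at 37 C, normalized between DMSO and 100 uM tamoxifen.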

[13] = Cell Viability - SK-N-SH (AID 435; calls by dose curve; note: potency is the fitted concentration of half-maximal effect); conditions: SK-N-SH neuroblastoma cell viability qHTS
In short: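 Cells seeded at 1500 per well and incubated 5 hr at 37 °C. Compound added, then 40 hr at 37 °C. CellTiter-Glo added, 20 min at room temperature, luminescence read.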

[14] = Cell Viability - N2a (AID 540; active = well fitted curve in the direction sought with a large enough effect; an effect the other way counts as inactive or inconclusive;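 note: plate controls were DMSO alone for no effect and tamoxifen control for full effect; nearly all actives have a fitted effect of over 45% in size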); conditions: N2a mouse neuroblastoma cell viability; activity change, negative = cytotoxicity: at 92.2 µM (top of the series)
In short: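 CellTiter-Glo ATP luminescence, read 20 min after reagent at room temperature, reported viability following 40 h compound treatment at 37 °C. N2a mouse neuroblastoma cells seeded 1500/well; Hill equation gave AC50.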

[15] = Cell Viability - NIH 3T3 (AID 541; active = well fitted curve in the direction sought with a large enough effect; an effect the other way counts as inactive or inconclusive;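 note: plate controls were DMSO alone for no effect and tamoxifen positive control for full effect; nearly all actives have a fitted effect of over 25% in size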)
In short: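 Intracellular ATP (CellTiter-Glo luminescence, 20 min at room temperature) measured after 40 hr compound exposure at 37 °C of 1000 NIH 3T3 mouse fibroblasts/well in complete medium; AC50 derived by Hill-equation modelling of qHTS concentration-response curves.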

[16] = Cell Viability - HUV-EC-C (AID 542; active = well fitted curve in the direction sought with a large enough effect; an effect the other way counts as inactive or inconclusive; note: % is set by controls: 0 for no effect and ±100 for the full control effect; nearly all actives have a fitted effect of over 35% in size)
In short: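 CellTiter-Glo luminescence measured ATP loss in HUV-EC-C cells (1000/well) after 40 hr compound exposure at 37 °C, in complete culture medium. Concentration-response data were Hill-fitted to give AC50.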

[17] = Cell Viability - H-4-II-E (AID 543; active = well fitted curve in the direction sought with a large enough effect; an effect the other way counts as inactive or inconclusive; note: nearly all actives have a fitted effect of over 35% in size; note: potency is the fitted concentration of half-maximal effect)
In short: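 CellTiter-Glo luminescence (intracellular ATP) measured after 40 h compound exposure at 37 °C in H-4-II-E rat hepatoma cells seeded at 1500/well. Values are AC50s fitted with the standard Hill equation.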

[18] = Cell Viability - SH-SY5Y (AID 544; active = well fitted curve in the direction sought with a large enough effect; an effect the other way counts as inactive or inconclusive;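 note: 0% = DMSO alone and -100% = 100 µM tamoxifen; nearly all actives have a fitted effect of over 55% in size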)
In short: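 Cytotoxicity measured via ATP-dependent luciferase luminescence (CellTiter-Glo) following 40 h, 37 °C exposure of 1500 SH-SY5Y cells per well. Concentration-response data were fitted with the standard Hill equation to give AC50.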

[19] = Cell Viability - Renal Proximal Tubule (AID 545; active = well fitted curve in the direction sought with a large enough effect; an effect the other way counts as inactive or inconclusive;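 note: 0% = DMSO only and -100% = 100 µM tamoxifen; nearly all actives have a fitted effect of over 40% in size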)
In short: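 Cytotoxicity is scored as a concentration-dependent drop in cellular ATP in primary rat renal proximal tubule cells exposed for 40 hr. AC50 derives from Hill modelling.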

[20] = Cell Viability - Mesenchymal (AID 546; active = well fitted curve in the direction sought with a large enough effect; an effect the other way counts as inactive or inconclusive;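 note: cells exposed to compound for 40 hours before reading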; note: potency is the fitted concentration of half-maximal effect;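 for activity change, negative = cytotoxicity: 0% = DMSO only and -100% = 100 µM tamoxifen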)
In short: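 CellTiter-Glo luminescence (intracellular ATP, 20 min room temperature) after 40 hr compound exposure at 37 °C of 1000 glomerulus-derived human kidney mesenchymal cells/well; AC50 values obtained by fitting qHTS concentration-response data to the Hill equation.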

CCOc1cc(CC(=O)N[C@@H](CC(C)C)c2ccccc2N2CCCCC2)ccc1C(=O)O
active: Potency [5] 2.1 µM
inactive: outcome [1] | Potency [2] | activity change, negative = inhibition ([3]; at 17.2 µM (top of the series)) -1.28% | outcome [4] | Potency [6] > 20.6 µM | Potency [7] | outcome [8]

O=C(CCc1ccc(O)cc1)c1c(O)cc(O)cc1O
active: Potency [2] 6.31 µM and 2 µM
inactive: outcome [1] | activity change, negative = inhibition ([3]; at 38 µM (top of the series)) 9.49% | Potency [5] > 46 µM | Potency [6] > 46 µM | Potency [7] | outcome [8]

Cc1nc2n(c(=O)c1CCN1CCC(c3noc4cc(F)ccc34)CC1)CCCC2
inactive: outcome [1] | Potency [2] | outcome [4] | Potency [7] | outcome [8]

NC(=NCc1ccccc1)NC(=O)c1nc(Cl)c(N)nc1N
active: Potency [2] 12.6 µM and 10 µM
inactive: outcome [1] | activity change, negative = inhibition ([3]; at 17.2 µM (top of the series)) -15.5% | activity change, negative = inhibition ([3]; at 38 µM (top of the series)) -27.8% | outcome [4] | Potency [5] > 46 µM and > 20.6 µM | Potency [6] > 46 µM and > 20.6 µM | Potency [7] | outcome [8]

O=C1c2ccccc2-c2n[nH]c3cccc1c23
inactive: outcome [1] | activity change, negative = inhibition ([3]; at 38 µM (top of the series)) 6.14% | outcome [8]
active: Potency [2] 126 nM and 15.8 nM | Potency [7] 1 µM

NNc1nncc2ccccc12
active: Potency [2] 3.16 µM and 1 µM
inactive: outcome [1] | activity change, negative = inhibition ([3]; at 17.2 µM (top of the series)) -29.1% | activity change, negative = inhibition ([3]; at 38 µM (top of the series)) 8.48% | outcome [4] | Potency [5] > 46 µM and > 20.6 µM | Potency [6] > 46 µM and > 20.6 µM | Potency [7] | outcome [8]

COc1ccccc1N1CCN(CCN(C(=O)C2CCCCC2)c2ccccn2)CC1
inactive: outcome [1] | Potency [2] | activity change, negative = inhibition ([3]; at 38 µM (top of the series)) 3.68% | outcome [4] | Potency [5] > 46 µM | Potency [6] > 46 µM | Potency [7] | outcome [8]

Nc1ccc(S(N)(=O)=O)cc1
inactive: outcome [1] | Potency [9] > 92 µM | Potency [10] > 92 µM | Potency [11] > 92 µM | Potency [12] > 92 µM | Potency [13] > 92 µM | activity change, negative = inhibition ([3]; at 17.2 µM (top of the series)) -0.0158% | outcome [4] | Potency [5] > 20.6 µM | Potency [6] > 20.6 µM | Potency [7] | Potency [14] | Potency [15] | Potency [16] | Potency [17] | Potency [18] | Potency [19] | Potency [20] | outcome [8]

Nc1nc(OCc2ccccc2)c2[nH]cnc2n1
inactive: outcome [1] | activity change, negative = inhibition ([3]; at 38 µM (top of the series)) -5.61% | outcome [4] | Potency [5] > 46 µM | Potency [6] > 46 µM | outcome [8]
active: Potency [2] 1 µM

Cc1cc(=O)oc2cc(O)ccc12
inactive: outcome [1] | outcome [4] | Potency [7] | outcome [8]
active: Potency [2] 3.98 µM

c1ccc2[nH]c(-c3cscn3)nc2c1
active: Potency [2] 0.126 µM
inactive: outcome [1] | Potency [9] > 92 µM | Potency [10] > 92 µM | Potency [11] > 92 µM | Potency [12] > 92 µM | Potency [13] > 92 µM | activity change, negative = inhibition ([3]; at 17.2 µM (top of the series)) -19.5% and -28.1% | outcome [4] | Potency [5] > 20.6 µM | Potency [6] > 20.6 µM | Potency [7] | Potency [16] | Potency [17] | Potency [18] | Potency [19] | Potency [20] | outcome [8]

CCc1nc(N)nc(N)c1-c1ccc(Cl)cc1
active: Potency [2] 10 µM | Potency [10] 1.64 µM | Potency [11] 1.05 µM | Potency [13] 25.6 µM | Potency [17] 0.158 µM | Potency [20] 2 µM
inactive: outcome [1] | Potency [9] > 92 µM | Potency [12] > 92 µM | activity change, negative = inhibition ([3]; at 17.2 µM (top of the series)) -6.33% and 6.33% | outcome [4] | Potency [5] > 20.6 µM | Potency [6] > 20.6 µM | Potency [7] | Potency [16] | Potency [18] | Potency [19]

NCCCCNCCCN
inactive and 31.6 µM (active): Potency [2]
inactive: outcome [1] | activity change, negative = inhibition ([3]; at 38 µM (top of the series)) -4.2% | Potency [5] > 46 µM | Potency [6] > 46 µM | Potency [7] | outcome [8]
